# Records with an inconclusive call do not appear. Where a call stands in place of a potency, no number is given. Values without a mark were called inactive. Active and inactive are the calls of the source. The call rests on the fitted dose curve; in most records, active means well fitted curve in the direction sought with a large enough effect; inconclusive means small, poorly fitted or top-dose-only effect, or another doubt; inactive means no such curve, though single readings can be large; an effect the other way counts as inactive or inconclusive. Residues, ends and D or L forms follow the SMILES beside them. *: point of attachment. Cbz = O=C(OCc1ccccc1)*
# Legend:
# MCC-13 = experiment: qHTS assay to identify novel small-molecules to repurpose for Merkel cell carcinoma treatment (AID 1296009); conditions: MCC and control cell lines, CellTiter-Glo viability, 72 h; series mostly up to 46 µM; further: nearly all actives have a fitted effect of over 60% in size; further: potency means the concentration at half of the fitted maximal effect
# Outline: (§1)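 Cells were incubated with compound for 72 hr at 37 degree celsius before CellTiter-Glo addition. Luminescence was normalized with no-cell wells as full cytotoxicity and DMSO as baseline.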
# MCC-26 = experiment: as above; conditions: MCC and control cell lines, CellTiter-Glo viability, 72 h; series mostly up to 46 µM
# Outline: as §1
# MKL-1 = experiment: as above; conditions: MCC and control cell lines, CellTiter-Glo viability, 72 h; series mostly up to 46 µM
# Outline: as §1
# MKL-2 = experiment: as above; conditions: MCC and control cell lines, CellTiter-Glo viability, 72 h; series mostly up to 46 µM
# Outline: as §1
# UISO = experiment: as above; conditions: MCC and control cell lines, CellTiter-Glo viability, 72 h; series mostly up to 46 µM
# Outline: as §1
# WaGa = experiment: as above; conditions: MCC and control cell lines, CellTiter-Glo viability, 72 h; series mostly up to 46 µM
# Outline: as §1
# NIH3T3 = experiment: as above; conditions: MCC and control cell lines, CellTiter-Glo viability, 72 h; at 44.8 µM (top of the series) unless noted
# Outline: as §1
# C33A = experiment: Primary qHTS to identify gynecologic anti-cancer compounds using libraries of approved drugs and bioactive compounds (AID 1345084); conditions: Gynecologic cancer cell panel viability, ATPlite luminescence, 48 h; series mostly up to 57.5 µM; further: nearly all actives have a fitted effect of over 55% in size
# Outline: (§2)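 48 h compound exposure at 37 C, 5% CO2; five-point qHTS. ATPlite luminescence readout of cell ATP.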
# CASKI = experiment: as above; conditions: Gynecologic cancer cell panel viability, ATPlite luminescence, 48 h; series mostly up to 57.5 µM
# Outline: as §2
# Es-2 = experiment: as above; conditions: Gynecologic cancer cell panel viability, ATPlite luminescence, 48 h; series mostly up to 57.5 µM
# Outline: as §2
# HeLa = experiment: as above; conditions: Gynecologic cancer cell panel viability, ATPlite luminescence, 48 h; series mostly up to 57.5 µM
# Outline: as §2
# Hek293T = experiment: as above; conditions: Gynecologic cancer cell panel viability, ATPlite luminescence, 48 h, control line for the selectivity index; series mostly up to 57.5 µM
# Outline: as §2
# JEG-3 = experiment: as above; conditions: Gynecologic cancer cell panel viability, ATPlite luminescence, 48 h; series mostly up to 57.5 µM
# Outline: as §2
# OV90 = experiment: as above; conditions: Gynecologic cancer cell panel viability, ATPlite luminescence, 48 h; series mostly up to 57.5 µM
# Outline: as §2
# PA-1 = experiment: as above; conditions: Gynecologic cancer cell panel viability, ATPlite luminescence, 48 h; series mostly up to 57.5 µM
# Outline: as §2
# SKOV3 = experiment: as above; conditions: Gynecologic cancer cell panel viability, ATPlite luminescence, 48 h; series mostly up to 57.5 µM
# Outline: as §2
# Tov-21-G = experiment: as above; conditions: Gynecologic cancer cell panel viability, ATPlite luminescence, 48 h; series mostly up to 57.5 µM
# Outline: as §2
# Tov112D = experiment: as above; conditions: Gynecologic cancer cell panel viability, ATPlite luminescence, 48 h; series mostly up to 57.5 µM
# Outline: as §2
smiles,measurement,setting,value
CC(C)C[C@@H](C=O)NC(=O)[C@H](CC(C)C)NC(=O)[C@H](CC(C)C)NC(=O)OCc1ccccc1 (Cbz-Leu-Leu-Leu-aldehyde),Potency,MCC-13,2640 nM (active)
same,Potency,MCC-26,2350 nM (active)
same,Potency,MKL-1,935 nM (active)
same,Potency,MKL-2,743 nM (active)
same,Potency,UISO,1180 nM (active)
same,Potency,WaGa,935 nM (active)
CC[C@H]1OC(=O)[C@H](C)[C@@H](O[C@H]2C[C@@](C)(OC)[C@@H](O)[C@H](C)O2)[C@H](C)[C@@H](O[C@@H]2O[C@H](C)C[C@H](N(C)C)[C@@H]2O)[C@](C)(OC)C[C@@H](C)C(=O)[C@H](C)[C@@H](O)[C@]1(C)O,Potency,MCC-13,inactive
same,Potency,MCC-26,inactive
same,Potency,MKL-1,inactive
same,Potency,MKL-2,inactive
same,outcome,NIH3T3,inactive
same,Potency,UISO,inactive
same,Potency,WaGa,inactive
C[C@H](CCC(=O)O)[C@H]1CCC2C3C[C@H](O)[C@@H]4C[C@H](O)CC[C@]4(C)C3CC[C@@]21C (stereo partly specified),Potency,MCC-13,inactive
same,Potency,MCC-26,inactive
same,Potency,MKL-1,inactive
same,Potency,MKL-2,inactive
same,outcome,NIH3T3,inactive
same,Potency,UISO,inactive
same,Potency,WaGa,inactive
Cc1cn([C@@H]2O[C@H](CO)[C@@H](O)[C@H]2F)c(=O)[nH]c1=O,Potency,MCC-13,inactive
same,Potency,MCC-26,inactive
same,Potency,MKL-1,inactive
same,Potency,MKL-2,inactive
same,outcome,NIH3T3,inactive
same,Potency,UISO,inactive
same,Potency,WaGa,inactive
same,Potency,C33A,inactive
same,Potency,CASKI,inactive
same,Potency,Es-2,inactive
same,Potency,HeLa,inactive
same,Potency,Hek293T,inactive
same,Potency,JEG-3,inactive
same,Potency,OV90,inactive
same,Potency,PA-1,inactive
same,Potency,SKOV3,inactive
same,Potency,Tov-21-G,inactive
same,Potency,Tov112D,inactive
C[C@H]1COc2c(N3CCN(C)CC3)c(F)cc3c(=O)c(C(=O)O)cn1c23,Potency,MCC-13,inactive
same,Potency,MCC-26,inactive
same,Potency,MKL-1,inactive
same,Potency,MKL-2,inactive
same,outcome,NIH3T3,inactive
same,Potency,UISO,inactive
same,Potency,WaGa,inactive
OCc1ccccc1O[C@@H]1O[C@H](CO)[C@H](O)[C@H](O)[C@H]1O,Potency,MCC-13,inactive
same,Potency,MCC-26,inactive
same,Potency,MKL-1,inactive
same,Potency,MKL-2,inactive
same,outcome,NIH3T3,inactive
same,Potency,UISO,inactive
same,Potency,WaGa,inactive
O=C(C=CC=Cc1ccc2c(c1)OCO2)N1CCCCC1,Potency,MCC-13,inactive
same,Potency,MCC-26,inactive
same,Potency,MKL-1,inactive
same,Potency,MKL-2,inactive
same,outcome,NIH3T3,inactive
same,Potency,UISO,inactive
same,Potency,WaGa,inactive
O=C1NC(=O)C(=Cc2ccc3nccc(-c4ccncc4)c3c2)S1,Potency,MCC-13,1870 nM (active)
same,Potency,MCC-26,2960 nM (active)
same,Potency,MKL-1,1480 nM (active)
same,Potency,MKL-2,469 nM (active)
same,Potency,UISO,743 nM (active)
same,Potency,WaGa,833 nM (active)
CCCNS(=O)(=O)Nc1ncnc(OCCOc2ncc(Br)cn2)c1-c1ccc(Br)cc1,Potency,MCC-13,inactive
same,Potency,MCC-26,inactive
same,Potency,MKL-1,inactive
same,Potency,MKL-2,inactive
same,Potency,UISO,inactive
same,Potency,WaGa,inactive
C[C@H](CCC(=O)O)[C@H]1CC[C@H]2[C@@H]3[C@H](O)C[C@@H]4C[C@H](O)CC[C@]4(C)[C@@H]3CC[C@]12C,Potency,MCC-13,inactive
same,Potency,MCC-26,inactive
same,Potency,MKL-1,inactive
same,Potency,MKL-2,inactive
same,outcome,NIH3T3,inactive
same,Potency,UISO,inactive
same,Potency,WaGa,inactive
Cc1ccc(O)c(C(CCN(C(C)C)C(C)C)c2ccccc2)c1 (stereo unspecified),Potency,MCC-13,inactive
same,Potency,MCC-26,inactive
same,Potency,MKL-1,inactive
same,Potency,MKL-2,inactive
same,outcome,NIH3T3,inactive
same,Potency,UISO,inactive
same,Potency,WaGa,inactive
COc1cc(OC)c(NC(=O)Nc2cc(C)on2)cc1Cl,Potency,MCC-13,inactive
same,Potency,MCC-26,inactive
same,Potency,MKL-1,inactive
same,Potency,MKL-2,inactive
same,Potency,UISO,inactive
same,Potency,WaGa,inactive
C[C@]12C=CC(=O)N[C@@H]1CC[C@H]1[C@H]3CC[C@@H](C(=O)Nc4cc(C(F)(F)F)ccc4C(F)(F)F)[C@@]3(C)CC[C@@H]12,Potency,MCC-13,inactive
same,Potency,MCC-26,inactive
same,Potency,MKL-1,inactive
same,Potency,MKL-2,inactive
same,outcome,NIH3T3,inactive
same,Potency,UISO,inactive
same,Potency,WaGa,inactive
C=CC1=C(C(=O)O)N2C(=O)[C@@H](NC(=O)C(=NO)c3csc(N)n3)[C@H]2SC1,Potency,MCC-13,inactive
same,Potency,MCC-26,inactive
same,Potency,MKL-1,inactive
same,Potency,MKL-2,inactive
same,outcome,NIH3T3,inactive
same,Potency,UISO,inactive
same,Potency,WaGa,inactive
O=C(O)[C@H](CC(=O)N1C[C@@H]2CCCC[C@H]2C1)Cc1ccccc1,Potency,MCC-13,inactive
same,Potency,MCC-26,inactive
same,Potency,MKL-1,inactive
same,Potency,MKL-2,inactive
same,outcome,NIH3T3,inactive
same,Potency,UISO,inactive
same,Potency,WaGa,inactive
C[C@@H](NCc1cc2ccccc2[nH]1)c1cccc2ccccc12,Potency,MCC-13,inactive
same,Potency,MCC-26,inactive
same,Potency,MKL-1,inactive
same,Potency,MKL-2,inactive
same,Potency,UISO,inactive
same,Potency,WaGa,inactive
O=C(c1ccc(F)cc1)N1CCC[C@H](c2nc(-c3ccc(F)cc3)no2)C1,Potency,MCC-13,inactive
same,Potency,MCC-26,inactive
same,Potency,MKL-1,inactive
same,Potency,MKL-2,inactive
same,outcome,NIH3T3,inactive
same,Potency,UISO,inactive
same,Potency,WaGa,inactive
CC(C)(O)[C@H]1CC[C@@](C)([C@H]2[C@@H](O)C[C@@]3(C)[C@@H]4C[C@H](O[C@@H]5O[C@H](CO)[C@@H](O)[C@H](O)[C@@H]5O)[C@H]5C(C)(C)[C@@H](O[C@@H]6OC[C@@H](O)[C@H](O)[C@@H]6O)CC[C@@]56C[C@@]46CC[C@]23C)O1,Potency,MCC-13,inactive
same,Potency,MCC-26,inactive
same,Potency,MKL-1,inactive
same,Potency,MKL-2,inactive
same,outcome,NIH3T3,inactive
same,Potency,UISO,inactive
same,Potency,WaGa,inactive
Oc1cc2c(cc1O)C1c3ccc(O)c(O)c3OCC1(O)C2 (stereo unspecified),Potency,MCC-13,inactive
same,Potency,MCC-26,inactive
same,Potency,MKL-1,inactive
same,Potency,MKL-2,inactive
same,outcome,NIH3T3,inactive
same,Potency,UISO,inactive
same,Potency,WaGa,inactive
CC[C@H]1OC(=O)[C@H](C)[C@@H](O[C@H]2C[C@@](C)(OC)[C@@H](O)[C@H](C)O2)[C@H](C)[C@@H](O[C@@H]2O[C@@H](C)C[C@H](N(C)C)[C@@H]2O)[C@](C)(O)C[C@@H](C)C(=O)[C@H](C)[C@@H](O)[C@]1(C)O,Potency,MCC-13,inactive
same,Potency,MCC-26,inactive
same,Potency,MKL-1,inactive
same,Potency,MKL-2,inactive
same,outcome,NIH3T3,inactive
same,Potency,UISO,inactive
same,Potency,WaGa,inactive

# Reference: PubChem BioAssay (NCATS)
